Out of some 69,000 compounds screened, about 8,600 (12%) showed an effect of 50% or more. The sample holds strong results, similar compounds and a random draw of the others, so the mix is not that of the screen.
Each compound was assayed on Plasmodium berghei (assay: Screen against P. berghei liver stage (PbLuc), transformed with Luciferase, at 10uM). Settings: tested at 10 uM.
Type: functional, HepG2

In order of rising INHIBITION:
1. CN(C)C(=O)CN1C[C@H]2CCN(c3ncccn3)CC[C@H]2S1(=O)=O  -85.3%
2. COCc1ccccc1NC(=O)CCNC(=O)c1ccoc1  -77.9%
3. CCC(=O)c1ccc(OCC(=O)NC(C)c2nnn[nH]2)cc1 (configuration not stated)  -47.9%
4. CCn1nc(C)c2nc(C(C)C)nc(N3CCOCC3)c21  -38.8%
5. Cc1nccc([C@@H]2C[C@@H]3CCN(S(=O)(=O)C4CC4)C[C@H]3O2)n1  -37.9%
6. Cc1ccc(NS(=O)(=O)c2ccc(C#N)cc2)c(CN(C)C)c1  -33.5%
7. CC(=O)N1CCCC(Cc2cnc(-n3ccnc3)cn2)C1 (configuration not stated)  -33.4%
8. NC(=O)N1CC[C@@H]2O[C@H](COCC(=O)N3CCCC3)CC[C@@H]21  -27.9%
9. O=C1CN(c2ccc(CNC(=O)NCc3ccoc3)cc2)CCN1  -22.9%
10. O=C(c1ccccc1)N1CC[C@H]2C[C@@H](c3nccs3)O[C@@H]2C1  -22.5%
11. O=C(CSc1ccc(F)cc1F)NS(=O)(=O)c1ccc2c(c1)OCCO2  -16.45%
12. Cc1cc(C)n(-c2ccc3nnc(C)n3n2)n1  -14.9%
13. Cc1nc(C)n(CC2CN(c3ncccc3C#N)CCO2)n1 (configuration not stated)  -14.7%
14. C[C@@H]1CN(Cc2cc3ccccc3n2C)CC[C@]1(C)O  -13.6%
15. Cc1cn(CC(=O)N(C)Cc2cccc3ncccc23)c(=O)[nH]c1=O  -12.8%
16. Cc1cc(C(=O)NC(C)c2nnn[nH]2)c2ccc(C)c(C)c2n1 (configuration not stated)  -11.6%
17. CC(C)(NS(C)(=O)=O)c1nc(-c2ccc(F)cc2Cl)no1  -9.76%
18. CCN(CC(=O)NC1(C)CCS(=O)(=O)C1)Cc1ccc(OC)c(F)c1 (configuration not stated)  -9.37%
19. CCOc1ccccc1NC(=O)N(CCO)Cc1ccsc1  -8.51%
20. O=C(O)c1cc(-c2cncnc2)cc(S(=O)(=O)N2CCCCCC2)c1  -8%
21. Cc1ccc(C(=O)Nc2ccc(N3CCCC3)cn2)cc1F  -6.12%
22. Cc1ccccc1NC(=O)N1CC[C@@H]2CN(C)S(=O)(=O)[C@@H]2CC1  -6.05%
23. O=C(c1ccco1)N1CC[C@@H]2O[C@H](COCC3CCOCC3)CC[C@@H]21  -4.99%
24. Cc1n[nH]c2c1C(c1cnn(C)c1)SCC(=O)N2 (configuration not stated)  -2.37%
25. COc1cccc(CC(=O)N2CC[C@@H]3CN(C)S(=O)(=O)[C@@H]3CC2)c1  -1.28%
26. Cc1ccc(NS(=O)(=O)c2cccc(C#N)c2)c(CN(C)C)c1  -0.613%
27. CN(C)C(=O)COC[C@@H]1CC[C@H]2[C@H](CCN2c2ncccn2)O1  0.542%
28. CC(C)C(=O)N1CC2(CCN(CC(C)(C)C)CC2)C1  1.34%
29. O=C(NCc1ccc(N2CC=CC2)cc1)Nc1nnc(C2CC2)s1  3.87%
30. COc1ccc(NC(=O)N(CCO)Cc2ccsc2)c(OC)c1  5.85%
31. CC(C)[C@H]1COC(=O)N1CC(=O)N1CCN(C(=O)c2ccco2)CC1  7.6%
32. Cc1cc(C(=O)N2CCCC2)ccc1NCC(=O)N1CCOCC1  7.67%
33. CC(C)n1nc(O)c2c1NC(=O)CSC2c1cnn(C)c1 (configuration not stated)  9.36%
34. C=C(C)COc1cccc(C(=O)NCCCc2nnn[nH]2)c1  9.41%
35. Cc1noc(C)c1C(=O)N1CCCN(Cc2cscn2)CC1  9.64%
36. COCc1nnc(C(=O)N2CC(N3CCCCC3)C2)o1  10.6%
37. O=C(O)c1c(NC2CCC2)ncc2c1CCN(C1CCOC1)C2 (configuration not stated)  11.3%
38. O=S1(=O)NC[C@H]2CCN(Cc3ccccc3)CC[C@H]21  12.7%
39. COCCN(Cc1cccc(OCCO)c1)Cc1ccccc1F  13%
40. Cc1nnc(NC(=O)NCc2ccc(N3CCNC(=O)C3)cc2)s1  14.7%
41. NC(=O)N1CC[C@@H]2O[C@@H](COCC(=O)N3CCCC3)CC[C@@H]21  15.4%
42. CN(C)C[C@@H]1CCC[C@@H]2CN(c3ncccn3)C[C@@H]21  16.1%
43. Cc1ccc(C(=O)Nc2cc(C(N)=O)ccc2CN(C)C)cc1Cl  16.4%
44. Cc1cc(Nc2ccccn2)nc(C2CCCN(CCO)C2)n1 (configuration not stated)  17.4%
45. Cc1nn(CCC(=O)N(C)Cc2c(Cl)cnn2C)cc1Br  18.3%
46. CCN(Cc1ccc(Cl)c(Cl)c1)C(=O)CCn1cncn1  19.3%
47. CC(Cn1cccn1)NC(=O)NCc1ccc(S(C)(=O)=O)cc1 (configuration not stated)  19.5%
48. Cc1nc(CCNC(=O)Nc2cc(C(F)(F)F)c[nH]c2=O)cs1  19.7%
49. Cc1cc(C(N)=O)ccc1NC(=O)c1nc(N2CCCC2)ncc1Cl  20.1%
50. COCCN1CCOCC2(CCCN(Cc3ccc(C)o3)C2)C1 (configuration not stated)  20.2%
51. CN(Cc1cccc(CCN)c1)Cc1cccc2ncccc12  20.3%
52. Cc1cc(NC(=O)CNC2CCCN(c3cccnn3)C2)on1 (configuration not stated)  21%
53. Cc1ccccc1N1CCCN(C(=O)CN2C(=O)OC[C@@H]2C(C)C)CC1  23%
54. O=C(NCCc1ccccc1)N1CC[C@@H]2CNS(=O)(=O)[C@@H]2CC1  23.1%
55. COc1cc(C)nc(N2CCN(C(=O)COCC3CC3)CC2)n1  23.295%
56. O=C(c1ccco1)N1CC[C@@H]2O[C@H](COCCN3CCCC3)CC[C@@H]21  24.1%
57. NCC1CCC(C(NC(=O)c2ccccn2)c2ccccn2)CC1 (configuration not stated)  24.4%
58. CCCN(Cc1cccc(OCCO)c1)Cc1ccccc1OC  25%
59. Cc1noc(C)c1-c1cncc(C2CCCN2Cc2cn(C)cn2)n1 (configuration not stated)  26.8%
60. Cc1nn(-c2ncccn2)c2c1C(c1cnn(C)c1C)SCC(=O)N2 (configuration not stated)  27.6%
61. CN(C)C(=O)N1C[C@H]2CC[C@@H](C1)N(Cc1nnc(C3CC3)o1)C2  28%
62. O=C(c1ccno1)N1CC[C@@H]2O[C@@H](COCCN3CCCC3)CC[C@@H]21  28.4%
63. CN(C)c1nccnc1C1CCN(C(=O)C2(C)CCCCN2C)CC1 (configuration not stated)  28.6%
64. CC(C(=O)N1CCCCCC1)N1CCN(c2nccs2)CC1 (configuration not stated)  31.1%
65. CCc1cc(N(C)Cc2nonc2C)nc(N(C)C)n1  31.7%
66. COc1cc(CN2CCn3c(CO)nnc3C2)ccc1OC(C)C  35.2%
67. Cc1ccc(C(=O)N2C[C@@H](OCc3cccnc3)[C@H]3OCCC[C@@H]32)o1  35.4%
68. Cc1cccc(C(=O)NCc2cccnc2N(C)C)n1  35.6%
69. COCCn1nc(C(=O)N(C)Cc2cnn(C)c2)ccc1=O  36.3%
70. COc1ccc(CC(=O)N2CC[C@@H]3CN(C)S(=O)(=O)[C@@H]3CC2)cc1  37.5%
71. O=C(c1ccoc1)N1CC[C@@H]2O[C@@H](COCC3CCOCC3)CC[C@@H]21  38.1%
72. CC(C)n1cnnc1CN(C)C(=O)c1cnn2ccccc12  38.2%
73. CC(O)CNC(=O)NCc1ccc(N2CCNC(=O)C2)cc1 (configuration not stated)  39.5%
74. Cc1cnccc1-c1cnn(CCNC(=O)C(C)(C)C)c1C1CC1  39.7%
75. CC1(C(=O)N2CCOCC2)CN(Cc2c[nH]cn2)CCO1 (configuration not stated)  39.7%
76. O=c1cccnn1CC1CN(Cc2ccsc2)Cc2nccn2C1 (configuration not stated)  40.4%
77. Cc1nn(-c2ccccn2)c2c1C(c1cnn(C)c1)SCC(=O)N2 (configuration not stated)  41.5%
78. CN(C)C(=O)CN1C[C@H]2CCN(C(=O)c3ccccc3)CC[C@H]2S1(=O)=O  44.2%
79. Cc1cc(C)c2nc(C)cc(C(=O)NC(C)c3nnn[nH]3)c2c1 (configuration not stated)  45.1%
80. COc1cccc(CC(=O)N2CC[C@@H]3[C@H](CC2)N(C)CCS3(=O)=O)c1  45.4%
81. NCC1CCC(C(NC(=O)c2ccccc2)c2ccccn2)CC1 (configuration not stated)  48.8%
82. Cc1cc(C(N)=O)ccc1NC(=O)c1nc(N2CCCCC2)ncc1Cl  49.3%
83. CC(=O)N1CC[C@@H]2O[C@@H](COCC(=O)N3CCCC3)CC[C@@H]21  52%
84. C=C(C)COc1cccc(C(=O)NC(C)c2nnn[nH]2)c1 (configuration not stated)  52.1%
85. CC(C)[C@H]1COC(=O)N1CC(=O)N1CCCN(C(=O)c2ccoc2)CC1  52.1%
86. CCN1C[C@H]2CCN(C(=O)Cc3cccc(OC)c3)CC[C@H]2S1(=O)=O  52.4%
87. O=C1CN(c2ccc(CNC(=O)NCCO)cc2)CCN1  52.5%
88. O=C(Cc1ccccc1)N1CC[C@@H]2CNS(=O)(=O)[C@@H]2CC1  54.1%
89. COc1cccc(NC(=O)N2CC[C@@H]3CN(C)S(=O)(=O)[C@@H]3CC2)c1  55.4%
90. O=C1CN(c2ccc(CNC(=O)Nc3nnc(C4CC4)s3)cc2)CCN1  59.6%
91. Cc1cc(C(=O)NC(C)c2nnn[nH]2)c2cccc(C)c2n1 (configuration not stated)  60%
92. CN(C)C(=O)CN1C[C@H]2CCN(Cc3ccccc3)CC[C@H]2S1(=O)=O  60.3%
93. Cc1nn(-c2ncccn2)c2c1C(c1cnn(C)c1)SCC(=O)N2 (configuration not stated)  61%
94. O=C(c1ccco1)N1CC[C@@H]2O[C@@H](COCC3CCOCC3)CC[C@@H]21  68.9%
95. Cc1ccc(C(=O)Nc2cc(C(N)=O)ccc2N2CCCCC2)cc1F  69.3%
96. NC(=O)c1ccc(N2CCCCC2)c(NC(=O)c2ccc(F)cc2Cl)c1  73.2%
97. CN(Cc1cccc(OCCO)c1)Cc1cccc2ncccc12  76.6%
98. COc1ccccc1NC(=O)N(CCO)Cc1ccsc1  77.6%
99. CN(Cc1cccnc1N)Cc1cccc2ncccc12  83%
100. O=C(c1ccco1)N1CC[C@@H]2O[C@@H](COCCN3CCCC3)CC[C@@H]21  83.5%
101. Cc1ccc(NCc2ccc(C#N)cc2)c(CN(C)C)c1  86.7%
102. Cc1cc(C)nc(-n2nc(C)c3c2NC(=O)CSC3c2cnn(C)c2)n1 (configuration not stated)  88.8%
